About 83,000 compounds went through this panel and 20% of them were active in at least one assay; those are over-represented in the sample as a whole.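 Values shown are percent growth following 48 h exposure of cells in 96-well plates to a single concentration of compound; below 10 was considered active.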 Unmarked numbers belong to inactive results. Calls of active or inactive are those of the source.
Assays:
Experiment in all cases: NCI-60 one-dose screen, 48 h (100 = growth as untreated, 0 = no growth, -100 = all killed)
Settings in all cases: 10 µM
[1] = tested on: SR leukemia
[2] = tested on: RPMI-8226 leukemia
[3] = tested on: OVCAR-8 ovarian
[4] = tested on: OVCAR-5 ovarian
[5] = tested on: OVCAR-4 ovarian
[6] = tested on: SK-OV-3 ovarian
[7] = tested on: IGROV1 ovarian
[8] = tested on: OVCAR-3 ovarian
[9] = tested on: HS 578T breast
[10] = tested on: NCI/ADR-RES ovarian
[11] = tested on: T-47D breast
[12] = tested on: BT-549 breast
[13] = tested on: MDA-MB-435 melanoma
[14] = tested on: SW-620 colon
[15] = tested on: MCF7 breast
[16] = tested on: HCT-116 colon
[17] = tested on: HCC-2998 colon
[18] = tested on: KM12 colon

SMILES	growth [1]	growth [2]	growth [3]	growth [4]	growth [5]	growth [6]	growth [7]	growth [8]	growth [9]	growth [10]	growth [11]	growth [12]	growth [13]	growth [14]	growth [15]	growth [16]	growth [17]	growth [18]
COc1ccc(Cl)cc1Nc1nc(C(F)(F)F)ccc1C(=O)N/N=C/c1ccc(Cl)cc1	-0.906% (active)	20.4%	46.8%	57.2%	27.6%	44.5%	45.2%	-34.7% (active)	3.13% (active)	41%	37.6%	36.9%	59.2%	30.9%	23.6%	21.4%	59.4%	–
C[C@@H](O)[C@H]1C(=O)N2C(C(=O)O)=C(SC3CN[C@H](C(=O)N(C)C)C3)[C@H](C)[C@H]12 (stereo partly drawn)	123%	96.5%	107%	100%	114%	115%	101%	116%	102%	101%	98.2%	105%	101%	99.4%	101%	104%	106%	–
O=C(N/N=C/c1ccc(Cl)cc1)c1ccccc1Nc1cccc(C(F)(F)F)c1	45.7%	82%	80.3%	96.9%	74.8%	84.9%	59.3%	60.3%	61.7%	88.8%	109%	60.2%	53%	79.6%	85.2%	66.1%	–	–
C=C(C)[C@@H]1CC[C@]2(COCCC#N)CC[C@]3(C)[C@H](CC[C@@H]4[C@@]5(C)Cc6c([nH]c7ccccc67)C(C)(C)[C@@H]5CC[C@]43C)[C@@H]12	94.7%	86.1%	107%	89.3%	88.5%	100%	105%	93.9%	90.6%	98.1%	81.8%	95.3%	95.8%	92.6%	81.1%	82%	104%	–
CC(C)=CCC/C(C)=C/CC/C(C)=C/CC/C=C(\C)CC/C=C(\C)CCC(=O)Nc1ccn(C2OC(CO)C(O)C2(F)F)c(=O)n1 (stereo not drawn)	-16.1% (active)	32.1%	19.2%	74.6%	39.9%	31%	40%	40.2%	42.5%	38.8%	41%	18.3%	29.9%	33.6%	21.8%	20.3%	82.4%	–
NS(=O)(=O)c1ccc(N2N=C(c3ccccc3)CCC2=O)cc1	66.5%	94.5%	98%	112%	95.8%	113%	105%	158%	113%	98%	102%	223%	97.3%	109%	95.4%	86.8%	97%	–
O=C1c2ccccc2C(=O)c2c1ccc1c(=O)n(-c3ccccc3C(F)(F)F)nnc21	31.1%	18%	9.15% (active)	34.2%	1.52% (active)	69.9%	-27.9% (active)	-17.6% (active)	73.1%	-16.4% (active)	15.8%	52.8%	-89.5% (active)	11.4%	-51.7% (active)	-5.21% (active)	28.9%	27.2%
COc1cc(OC)c2c(=O)c(O)c(-c3ccccc3)oc2c1	40.1%	68.9%	61.9%	89%	65.3%	81.1%	78.8%	68.4%	88.9%	65.9%	92.1%	85.6%	86.9%	77.7%	70.1%	63.1%	83.9%	78.7%
Cc1ccc(Cl)cc1NC(=O)CCl	43.2%	43.8%	88%	136%	76.9%	93.5%	64.4%	99%	94.2%	102%	77.6%	57.2%	83.1%	73.7%	67.8%	62.9%	114%	–
COc1ccccc1/C=N\N/C(N)=N\N=C\c1ccccc1OC	-23.1% (active)	1.89% (active)	27.2%	32.3%	42.4%	26.3%	12%	-13.2% (active)	-14.7% (active)	22.6%	60.9%	-4.14% (active)	-39.2% (active)	13.1%	11.3%	5.25% (active)	5.64% (active)	–
Nc1ccc(CC[C@H]2CCC/C=C/[C@@H]3C[C@H](O)C[C@H]3[C@H](O)/C=C/C(=O)O2)cc1	1.1% (active)	-4.05% (active)	2.58% (active)	11.4%	11.3%	26.6%	12%	-13.4% (active)	39.6%	-0.671% (active)	10.2%	11.6%	11.4%	-27.4% (active)	-44.7% (active)	-73.7% (active)	-15.3% (active)	–
O=C(CCCCCCC(=O)Nc1ccccc1)NO	9.82% (active)	12.8%	9.38% (active)	1.38% (active)	38.3%	1.71% (active)	23.7%	-1.79% (active)	22.2%	-18.2% (active)	-12.6% (active)	53.9%	-22% (active)	-25.7% (active)	9.87% (active)	4.45% (active)	0.434% (active)	–
CN(C)c1ncnc2c1nnn2C1OC(CO)C(O)C1O (stereo not drawn)	31.3%	-4.55% (active)	8.85% (active)	26.8%	23.4%	4.66% (active)	3.79% (active)	-18.8% (active)	19.8%	15.3%	10.5%	46.1%	8.72% (active)	19.1%	6.74% (active)	17.2%	8.01% (active)	–
CN(C)c1ccc(/C=N/NC(=O)c2ccccc2Nc2cccc(C(F)(F)F)c2)cc1	85%	76.8%	99.6%	88.4%	76.1%	100%	69.1%	87.7%	83.5%	93%	75.6%	79.1%	92.3%	93.6%	92.5%	75.1%	116%	–
COc1ccc(/C(C#N)=C/c2cccc(OC)c2OC)cc1	41.2%	91.1%	96%	97.7%	98.8%	96.2%	80.6%	94.2%	91.6%	53.3%	80.7%	78.1%	9.46% (active)	65.2%	66%	89.7%	78.4%	–
CS(=O)(=O)c1nccc(-c2c(-c3cccc(OCCc4ccccc4)c3)nc3sccn23)n1	85.8%	96.9%	98%	103%	100%	96.5%	88.7%	104%	92.4%	99.9%	92.4%	116%	104%	98.2%	69.2%	83.9%	109%	–
O=C1/C=C/[C@@H](O)[C@@H]2C[C@@H](O)C[C@H]2/C=C/CCC[C@H](CCc2ccc(NC(=S)Nc3ccc4c(c3)C(=O)OC43c4ccc(O)cc4Oc4cc(O)ccc43)cc2)O1	6.14% (active)	12.3%	10.5%	17.9%	23.4%	32.1%	25.7%	-0.249% (active)	39.8%	10.9%	21.2%	21.3%	18.8%	3.26% (active)	-5.59% (active)	-37.2% (active)	-7.57% (active)	–
NC1=CC(=O)C(=O)c2cccnc21	86%	73.8%	76%	101%	91.8%	93.9%	76.7%	84%	77.5%	82.7%	97.9%	86%	-82.8% (active)	73.8%	52.5%	86.6%	83%	76.7%
